Measurements published in PubChem BioAssay.
Inconclusive results are not listed. The source made the active and inactive calls. Unless noted, no stated cut-off is given here; in the data, active means inhibition above about 30%; inactive means the rest.

How the values were obtained:
[1] = reducers of endogenous Her2 protein level, primary screen, SKBR3 breast tumor cells, AlphaScreen, ATP viability (AID 461;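 active means Her2 level under about 52% in both replicate screens, with viability over 70% of control, limit read from the data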;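 on Her2 level: lower value means less Her2 protein in the cells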;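 on viability: percent of carrier control wells set as 100% viability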); details: 18-24 h, measured here: SKBR3 viability, ATP luminescence, at 10 µM
[2] = target: Receptor tyrosine-protein kinase erbB-2 (Homo sapiens) (UniProt P04626); assay: as above; details: 18-24 h, at 10 µM, stronger effect = lower value
[3] = SK-BR-3 cell growth inhibitors, pilot screen, 24 h, human (AID 572;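 active means viability at or below 10% of carrier control in both of two separate runs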;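 further: compound exposure lasted between 18 and 24 h rather than exactly 24 h; 100% = carrier-treated control wells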); details: SK-BR-3 viability, CellTiter-Glo luminescence, at 10 µM, stronger effect = lower value
[4] = HUVEC growth inhibition – cell-based, human, primary screen (AID 575;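 active means viability at or below 30% in both replicate assays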;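 further: 100% = median of untreated cell wells with 0.1% DMSO on each plate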); details: HUVEC proliferation, CellTiter-Glo luminescence, 72 h; at 10 µM; stronger effect = lower value
[5] = growth inhibitors of H69AR lung tumor, primary screen, human, duplicate replicates (AID 580;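 active means viability at or under a set limit in both replicates, limit being median viability minus 3 SD, cut at about 48% in these data, passing the limit was not always enough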;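 further: 100% = mean luminescence of untreated wells and 0% = no signal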); details: H69AR lung tumor cells viability, ATP luminescence, 72 h; at 10 µM; stronger effect = lower value
[6] = reversal of MRP1-mediated doxorubicin resistance, pilot screen, H69AR cells, doxorubicin co-treatment (AID 601;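 active means viability loss from added drug above about 55%, and viability with drug at most 40%, in both replicates, limit read from the data, passing the limit was not always enough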); details: CellTiter-Glo, 72 h, at 10 µM; for differential viability (reversal): stronger effect = higher value
[7] = 384-well plate pilot, post-Golgi transport modulator project, inhibition of yeast transport mutant growth (AID 636; in the data active means inhibition above about 31%); details: absorbance 615 nm, about 18 h, stronger effect = higher value
[8] = growth suppression of yeast trafficking mutant, preliminary HTS, modulators of trafficking downstream of Golgi apparatus project, 1536-format plate, OD 615 nm (AID 637); details: yeast transport mutant growth, absorbance 615 nm, 18 h; stronger effect = higher value
[9] = OD615 S. cerevisiae growth inhibition, permissive medium, pilot counter-assay, permissive growth control for S. cerevisiae lifespan shortening project (AID 705;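 active means growth inhibition above 25% in both replicates, a cutoff set 3 SD above the mean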); details: OD615, 24 h, at 10 µM, stronger effect = higher value
[10] = Restrictive medium S. cerevisiae growth inhibition, OD615, pilot screen of yeast lifespan reduction project, restrictive growth control (AID 706;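 active means growth inhibition above a set limit, 3 SD over mean compound inhibition, in both replicates, cut at about 43% in these data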;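 further: modified DeaD lifespan yeast strain shifted to restrictive glucose medium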); details: OD615, 48 h, at 10 µM, stronger effect = higher value
[11] = viability gain of MRP-1-high H69AR cells under doxorubicin, pilot screen, MRP-1 activator project, CellTiter-Glo, duplicate (AID 807;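 active means viability increase at or above a cutoff of the median across tested compounds plus 3 SD, cut at about 8.5% in these data, passing the limit was not always enough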;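 further: compound pretreatment 18-22 h then 72 h combined with doxorubicin; 0% = doxorubicin alone and 100% = vehicle without doxorubicin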); details: H69AR viability with doxorubicin, CellTiter-Glo luminescence; at 10 µM; stronger effect = higher value
[12] = growth suppression of beta-catenin knockout HCT116, pilot screen, human colon tumor cells (AID 823;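 active means cell viability at or below a set limit in both duplicate runs, the limit being the all-compound median minus 4 SD, cut at about 23% in these data, passing the limit was not always enough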;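 further: 0% = wells killed by 20 µM Hyamine and 100% = untreated DMSO cell wells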); details: CellTiter-Glo, 60 h, at 10 µM, stronger effect = lower value
[13] = growth suppression of PTEN-deleted HCT116, pilot screen, cell-based, HCT116 clonal line, CellTiter-Glo (AID 824;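 active means viability at or below 27.92% in each of two runs, the all-compound median minus 4 SD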;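 further: 0% = 20 µM Hyamine control and 100% = vehicle cell control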); details: 60 h, at 10 µM, stronger effect = lower value
[14] = inhibitors of the yeast RAM network, pilot screen, dse1pr::URA3 reporter, 5-FOA selection (AID 869;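 active means inhibition over a set limit, the all-compound mean plus 3 SD, in both replicate runs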;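 further: 0% = DMSO wells with no growth and 100% = 10 µM 1-NA-PP1 with full growth; RAM network block rescues cells from 5-FOA so hits raise OD615 growth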); details: S. cerevisiae dse1pr::URA3 5-FOA growth, OD615, 2 d; at 10 µM; stronger effect = higher value; strain carries analog-sensitive mutant Cbk1 kinase
[15] = RAM signaling pathway blockade in yeast – S. cerevisiae, Pdr1DBD-CYC8 efflux-inhibited sensitized strain, primary screen (AID 1298;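 active means RAM network inhibition above 8.4% in each of two replicates, 3 SD over the compound average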;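 further: 0% = DMSO untreated cells without growth and 100% = 10 µM 1-NA-PP1 full growth; higher means more yeast growth rescued from 5-FOA killing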); details: S. cerevisiae cbk1-as DSE1-URA3 strain, 5-FOA growth OD615, 2 d; at 50 µM; stronger effect = higher value
[16] = H69AR cells + 2 uM doxorubicin, measured here: viability with 2 uM doxorubicin, stronger effect = lower value
[17] = H69AR cells, compound alone cytotoxicity

Receptor tyrosine-protein kinase erbB-2 (Homo sapiens), sequence (P04626 whole entry, looked up): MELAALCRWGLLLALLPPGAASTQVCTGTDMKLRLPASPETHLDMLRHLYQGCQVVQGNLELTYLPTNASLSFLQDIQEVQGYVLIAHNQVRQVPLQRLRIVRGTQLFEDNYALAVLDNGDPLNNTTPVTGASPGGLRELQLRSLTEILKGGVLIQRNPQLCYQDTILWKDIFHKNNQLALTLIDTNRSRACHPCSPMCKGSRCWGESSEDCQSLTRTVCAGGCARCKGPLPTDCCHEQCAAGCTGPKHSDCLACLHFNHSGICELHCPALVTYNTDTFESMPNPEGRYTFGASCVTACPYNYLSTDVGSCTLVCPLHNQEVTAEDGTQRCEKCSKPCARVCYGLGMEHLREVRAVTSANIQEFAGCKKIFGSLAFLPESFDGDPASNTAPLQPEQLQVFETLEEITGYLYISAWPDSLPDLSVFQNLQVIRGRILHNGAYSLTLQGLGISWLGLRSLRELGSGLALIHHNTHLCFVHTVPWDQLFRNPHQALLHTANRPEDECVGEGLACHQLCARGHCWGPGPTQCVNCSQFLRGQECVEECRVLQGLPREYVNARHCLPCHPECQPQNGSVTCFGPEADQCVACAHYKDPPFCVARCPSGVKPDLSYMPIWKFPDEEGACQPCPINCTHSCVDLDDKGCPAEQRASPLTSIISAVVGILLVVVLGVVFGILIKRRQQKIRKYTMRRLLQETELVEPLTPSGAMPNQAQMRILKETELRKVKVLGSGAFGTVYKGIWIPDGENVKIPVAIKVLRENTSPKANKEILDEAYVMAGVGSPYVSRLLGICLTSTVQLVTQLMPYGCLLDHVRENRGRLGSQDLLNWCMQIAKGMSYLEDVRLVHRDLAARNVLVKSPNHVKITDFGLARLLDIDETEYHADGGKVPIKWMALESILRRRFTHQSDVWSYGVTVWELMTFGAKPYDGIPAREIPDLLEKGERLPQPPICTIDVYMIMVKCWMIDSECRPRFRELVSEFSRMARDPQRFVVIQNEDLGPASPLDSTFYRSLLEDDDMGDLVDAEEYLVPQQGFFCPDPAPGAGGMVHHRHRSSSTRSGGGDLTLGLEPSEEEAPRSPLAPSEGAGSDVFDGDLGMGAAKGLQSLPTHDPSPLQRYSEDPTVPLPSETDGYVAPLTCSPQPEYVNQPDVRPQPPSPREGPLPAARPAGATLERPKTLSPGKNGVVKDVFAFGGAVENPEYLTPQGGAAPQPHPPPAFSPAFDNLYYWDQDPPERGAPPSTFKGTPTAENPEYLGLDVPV

Structure (SMILES)	viability [1] [%]	Her2 level [2]	viability [3]	viability [4]	viability [5]	differential viability (reversal) ([6]; H69AR cells + 2 uM doxorubicin)	viability [6, 16] [%]	viability [6, 17] [%]	inhibition [7]	inhibition [8]	growth inhibition [9]	growth inhibition [10]	viability increase [11]	viability [12]	viability [13]	inhibition [14]	RAM network inhibition [15]
COc1cccc(NC(=O)C2CCCN(S(=O)(=O)c3cccc4cccnc34)C2)c1 (stereo not drawn)	106	102% (inactive)	106% (inactive)	77.8% (inactive)	82.7% (inactive)	-6.64% (inactive)	89.3	82.7	-5.73% (inactive)	-5.5% (inactive)	-12.6% (inactive)	-6.68% (inactive)	-1.5% (inactive)	72.4% (inactive)	70.6% (inactive)	1.77% (inactive)	3.85% (inactive)
Nc1nc(N2CCCCC2)nc(N(c2ccccc2)c2ccccc2)n1	107	104% (inactive)	107% (inactive)	69.3% (inactive)	70.6% (inactive)	-4.36% (inactive)	75	70.6	-5.2% (inactive)	-2.33% (inactive)	-12.8% (inactive)	8% (inactive)	-1.3% (inactive)	89.5% (inactive)	87.1% (inactive)	0.36% (inactive)	1.36% (inactive)
CC(Sc1nc(-c2ccccc2)cc(C(F)(F)F)n1)C(=O)N1CCCC1 (stereo not drawn)	84.5	94.5% (inactive)	84.5% (inactive)	89.7% (inactive)	88.8% (inactive)	-8.49% (inactive)	97.3	88.8	-4.13% (inactive)	-3.61% (inactive)	-2% (inactive)	-21.7% (inactive)	-2.25% (inactive)	89.2% (inactive)	84% (inactive)	0.895% (inactive)	1% (inactive)
CS(=O)(=O)NCCSCc1c(F)cccc1Cl	89.5	107% (inactive)	89.5% (inactive)	100% (inactive)	102% (inactive)	12.5% (inactive)	89.7	102	0.4% (inactive)	-8.06% (inactive)	-2.46% (inactive)	-2.41% (inactive)	0.04% (inactive)	96.2% (inactive)	91.9% (inactive)	1.1% (inactive)	1.27% (inactive)
CCOc1ccc(S(=O)(=O)N2CCN(c3ccc(C)cc3C)CC2)cc1	98.5	114% (inactive)	98.5% (inactive)	90.1% (inactive)	90.1% (inactive)	-14.9% (inactive)	105	90.1	-5.07% (inactive)	-4.67% (inactive)	7.69% (inactive)	5.65% (inactive)	-0.07% (inactive)	65.6% (inactive)	83.5% (inactive)	2.64% (inactive)	6.67% (inactive)
CC(=O)NC(CCS(C)(=O)=O)C(=O)Nc1cc(C)on1 (stereo not drawn)	119	106% (inactive)	119% (inactive)	105% (inactive)	99.1% (inactive)	7% (inactive)	92.1	99.1	-4.67% (inactive)	0% (inactive)	-14.1% (inactive)	-22.3% (inactive)	1% (inactive)	104% (inactive)	95.7% (inactive)	1.99% (inactive)	0.32% (inactive)
Cc1c(Cl)cccc1NC(=O)CCN1CCCCC1	100	92% (inactive)	100% (inactive)	100% (inactive)	101% (inactive)	6% (inactive)	94.9	101	-2.8% (inactive)	0.16% (inactive)	-7.21% (inactive)	2.33% (inactive)	-1.01% (inactive)	100% (inactive)	96.4% (inactive)	0.655% (inactive)	4.96% (inactive)
O=C(Nc1cccnc1)Nc1ccccn1	100	100% (inactive)	100% (inactive)	105% (inactive)	96.9% (inactive)	9.92% (inactive)	87	96.9	-1.69% (inactive)	-2.33% (inactive)	-2.38% (inactive)	-0.12% (inactive)	-0.73% (inactive)	99.8% (inactive)	92.9% (inactive)	0.185% (inactive)	0.51% (inactive)
CCS(=O)(=O)c1nc2ccccc2n1Cc1ccccc1Cl	101	93% (inactive)	101% (inactive)	109% (inactive)	74.1% (inactive)	-9.51% (inactive)	83.6	74.1	-0.27% (inactive)	5.33% (inactive)	-25.4% (inactive)	-20.7% (inactive)	-4.6% (inactive)	71% (inactive)	61.5% (inactive)	-0.515% (inactive)	5.91% (inactive)
